Source: PubChem
This is a sample that favours compounds with a hit; in the whole collection about 7.4% have one here.
ELG1 genotoxic – genotoxicity induction in ELG1-luciferase HEK293T cells. 1.3% of 330,000 active. HEK293T ELG1-luciferase reporter, luminescence, 16 h. AID 504466. Potency, µM (doses to about 46 µM), without a hit: at the highest dose activity change, positive = activation, most hits filed as activators; further: % of control where 0% means no effect; nearly all actives have a fitted effect of over 60% in size
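Step 1: seed 2,000 HEK293T ELG1-luciferase cells per well. Step 2: add compound or DMSO, incubate 16 hr at 37 °C. Step 3: ONE-Glo, 30 min at room temperature, read luminescence.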
Rab9 prom act – Rab9 promoter activation. Huh7 Rab9 promoter-luciferase reporter, luminescence, 24 h. AID 485297. 2.8% of 320,000 active. Potency, µM (highest dose often 9.22 µM), for inactives: at the highest dose activation, negative = inhibition, actives largely listed as activators; further: % of control where 0% means no effect; nearly all actives have a fitted effect of over 60% in size
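Luminescence read-out: Huh7 cells stably expressing Rab9-luciferase, treated 24 h with compound at 37 °C, then lysed with luciferase reagent for 10 min at ambient before reading.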
SMN2 splice enh – enhancers of SMN2 splice variant expression. HEK293 SMN2-luciferase splicing reporter, luminescence, 30-36 h. Potency, µM (highest dose often 46.1 µM), without a hit: top-dose activity change, positive = activation, actives largely listed as activators. 2.8% of 210,000 active; further: % of control where 0% means no effect; nearly all actives have a fitted effect of over 55% in size
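HEK293 cells carry an SMN2 minigene-luciferase reporter in which exon 7 inclusion puts luciferase in frame. Cells were seeded at 2000 cells/well, attached for 10-12 hours, then exposed to compounds for 30-36 hours at 37C before ONE-Glo luminescence.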
FLuc modulator – counter-screen for miR-21 project: firefly luciferase inhibitors or activators; P08659; purified FLuc, Km substrates, luminescence inhibition; Potency, µM (doses to about 57.5 µM), for inactives: top-dose activity change, negative = inhibition, actives largely listed as inhibitors; 6.9% of 360,000 active;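 further: plate controls were vehicle for no effect and reference inhibitor for full effect; nearly all actives have a fitted effect of over 55% in size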
Target sequence (P08659 whole entry, looked up): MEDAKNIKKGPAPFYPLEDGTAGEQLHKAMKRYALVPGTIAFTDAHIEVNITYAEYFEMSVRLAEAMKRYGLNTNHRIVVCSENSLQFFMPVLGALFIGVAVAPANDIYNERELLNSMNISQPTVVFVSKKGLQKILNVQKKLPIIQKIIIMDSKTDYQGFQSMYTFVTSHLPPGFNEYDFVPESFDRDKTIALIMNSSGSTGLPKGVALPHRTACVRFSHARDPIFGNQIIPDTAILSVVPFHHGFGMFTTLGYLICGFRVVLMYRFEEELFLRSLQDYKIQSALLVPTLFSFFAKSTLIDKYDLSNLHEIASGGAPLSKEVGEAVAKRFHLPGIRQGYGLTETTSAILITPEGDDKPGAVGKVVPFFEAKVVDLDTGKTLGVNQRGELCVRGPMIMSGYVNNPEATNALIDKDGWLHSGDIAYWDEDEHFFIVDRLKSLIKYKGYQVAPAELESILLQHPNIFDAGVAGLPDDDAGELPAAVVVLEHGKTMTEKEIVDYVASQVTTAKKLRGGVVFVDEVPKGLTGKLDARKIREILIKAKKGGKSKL
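Purified P. pyralis luciferase (10nM final) with 10uM D-luciferin and 10uM ATP (Km levels) in 50mM Tris acetate pH 7.5, 10mM Mg acetate, 0.01% Tween-20, 0.05% BSA; qHTS 6-point titration, ~60 µM downward; luminescence read.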
NPC1 promoter act – activators of NPC1 promoter; Huh7 NPC1 promoter luciferase reporter, 24 h; Potency, µM (series often up to 9.22 µM), for inactives: at the highest dose activation, actives largely listed as activators; 2.4% of 320,000 active; further: % of control where 0% means no effect; nearly all actives have a fitted effect of over 60% in size
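Huh7 cells stably carrying NPC1 promoter–luciferase, plated in Opti-MEM with 10% FBS for 2 h, were exposed to compound in DMSO for 24 h at 37 °C; luciferase reagent was added for 10 min and luminescence read.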
Starred values were filed as active, the others as inactive; u = inconclusive; x = not tested or not shown; [ ] = another dose, or the depositor's remark. The call rests on the fitted dose curve; in most records, active means well fitted curve in the direction sought with a large enough effect; inconclusive means small, poorly fitted or top-dose-only effect, or another doubt; inactive means no such curve, though single readings can be large; an effect the other way counts as inactive or inconclusive. Potency means the concentration at half of the fitted maximal effect.

SMILES	ELG1 genotoxic	Rab9 prom act	SMN2 splice enh	FLuc modulator	NPC1 promoter act
CCOc1ccc2oc(=O)cc(CN3CCN(C(=O)c4ccc(OC)c(OC)c4)CC3)c2c1	x	x	9.8%	1.5%	x
Oc1c(-c2cc(-c3ccco3)[nH]n2)ccc2ccccc12	u	3.16µM*	14.1µM*	u	3.16µM*
Cc1nn(-c2ccccc2)c2sc(C(=O)O)cc12	0.3%	3.4%	u	u	1.3%
C=C[C@@]1(C)CC[C@H](O)[C@H]2C(=O)CCC[C@@H]21	x	x	-9.7%	x	x
Cc1nn(CC(=O)N(C)Cc2ccccc2)c(=O)c2cccn12	4.4%	18.3%	x	1.3%	0.5%
Cn1c(N)c(C(=O)c2cc(-c3ccccc3)nc3ccccc23)c(=O)n(C)c1=O	u	8.9%	11.2µM*	5.36µM*	14.3%
CCCCn1c(SCC(=O)N(C)C2CCS(=O)(=O)C2)nc2cc(S(N)(=O)=O)ccc21 (centres undefined)	-0.2%	-2.0%	x	-1.2%	-4.8%
COC(=O)c1ccc(COC(=O)c2ccccn2)cc1	0.3%	1.8%	21.8%	-24.2%[2.3 µM]	1.2%
CCC(=O)Nc1ccc(OCc2nc3ccccc3s2)cc1	2.91µM*	0.631µM*	5.01µM*	4.26µM*	2µM*
COc1ccc2nc(N3CCCC(C(=O)NCCCN4CCN(C)CC4)C3)sc2c1 (centres undefined)	14.3%	15.7%	-1.9%	16.9µM*	0.1%
CCc1ccc(-c2nc(-c3ccncc3)no2)cc1	0.731µM*	u	7.94µM*	0.675µM*	0.355µM*
COc1ccc(Nc2ncnc3nc[nH]c23)cc1OC	-1.1%	-2.6%	u	-2.9%	5.6%
c1csc(-c2nnc(N3CCOCC3)c3ccccc23)c1	2.9%	-2.5%	-22.1%	u	-12.8%
O=c1/c(=C/c2ccc(O)c([N+](=O)[O-])c2)sc2nc3ccccc3n12	12.1%	2.9%	-20.0%	6.75µM*	26.1%
CCOc1ccccc1NC(=O)Nc1cccc(C(C)=O)c1	13.7%	6.9%	-1.0%	23.9µM*	-1.9%
O=C(COc1ccc2ccccc2c1Br)N1CCCCC1	18.3µM*	u	x	15.1µM*	4.5%
Cc1ccc(NC(=O)CC(=O)c2ccccc2)cc1C	u	3.98µM*	x	15.1µM*	u
C/C(=N\NC(=O)CC#N)c1cc2ccccc2oc1=O	-1.9%	-8.4%	x	5.6%	-1.7%
Cc1ccc(-c2nn(-c3cccc(F)c3)cc2CN2CCN(c3ccccn3)CC2)o1	-9.1%	-15.8%	x	u	-0.6%
N#Cc1ccc(/C=C/C(=O)c2ccco2)cc1	-18.8%	0.1%	16.0%	u	1.5%
O=C(/C=C/Nc1ccc(Oc2ccccc2)cc1)c1ccco1	u	0.708µM*	x	0.849µM*	0.631µM*
CN(C)c1ccc(Nc2nc(N)c3ccccc3n2)cc1	u	0.1µM*	x	0.19µM*	u
Cc1ccc(C2=N/C(=C\N(C)C)C(=O)O2)cc1	14.6µM*	u	15.8%	15.1µM*	u
Cc1cc(C(=O)Nc2cccc(C(=O)O)c2)oc1C	u	u	1.58µM*	0.536µM*	u
Clc1ccc(-c2cc3ccccc3[nH]2)cc1	u	3.98µM*	17.7%	9.53µM*	u
SMILES	ELG1 genotoxic	Rab9 prom act	SMN2 splice enh	FLuc modulator	NPC1 promoter act
COC(=O)c1ccccc1NC(=O)c1ccc2c(c1)OCCCO2	u	2µM*	x	19µM*	u
COc1ccc(NC(=O)c2sc(=S)[nH]c2N)cc1	11.3%	21.1%	u	16.9µM*	1.7%
O=C(O)c1cc(NC(=O)c2ccc(Br)cc2)cc(NC(=O)c2ccc(Br)cc2)c1	-4.8%	14.3%	x	21.3µM*	-6.3%
O=C(CSc1nc(-c2ccc(F)cc2)cc(C(F)(F)F)n1)NCc1ccco1	5.6%	-0.9%	-43.1%	5.2%	-4.5%
COc1cccc(C(=O)Cn2c(=N)n(C)c3ccccc32)c1	0.366µM*	u	1.26µM*	1.2µM*	0.562µM*
COc1ccccc1C(CC(=O)O)NS(=O)(=O)c1ccc2c(c1)N(C(C)=O)CC(C)O2 (centres undefined)	1.3%	-0.1%	x	5.1%	-0.3%
CC(=O)N(C)c1nc(-c2ccc(Cl)cc2)cs1	4.4%	3.55µM*	-7.3%	u	u
NC(=S)n1[nH]c(-c2ccc([N+](=O)[O-])cc2)c(N=Nc2cccc([N+](=O)[O-])c2)c1=O	-15.2%	-17.5%	-71.5%	u	0.0%
CCOC(=O)c1sc(NC(=O)c2ccc(Br)o2)cc1C	2.31µM*	1.58µM*	11.2µM*	3.38µM*	3.98µM*
O=C(OCc1ccccc1)c1ccc(Br)o1	10.2%	-6.6%	-11.9%	-27.3%	-0.6%
COc1cccc(NC2=Nc3cccc4cccc2c34)c1	3.8%	-3.2%	13.5%	12µM*	-3.1%
Cc1ccc(NC(=S)N2CCCCC2)cc1C	14.1%	26.2%	x	23.9µM*	-2.5%
CCCc1ccc(C(=O)NC(=O)c2ccccc2O)cc1	5.7%	u	x	0.601µM*	u
Cc1ccc(Oc2coc3cc(OCC(=O)NC4CCCCC4)ccc3c2=O)cc1	x	x	-8.8%	-4.5%	x
COc1ccc(/C=N/Nc2ncnc3scc(-c4ccccc4)c23)cc1OC	-8.8%	7.1%	1.9%	u	-2.4%
COc1ccc(NC(=S)N2CCCC(c3nc4ccc(C)cc4[nH]3)C2)c(OC)c1 (centres undefined)	-1.7%	-7.7%	x	13.5µM*	-7.8%
COC(=O)CNC(=O)C1(C)C=CCN1C(=O)c1ccccc1 (centres undefined)	u	u	11.2µM*	15.1µM*	14.7%
COc1ccc2nc(/C(C#N)=C\c3ccc(C(=O)O)cc3)[nH]c2c1	2.3%	0.9%	x	23.9µM*	-2.4%
Cc1ccc2nc(-c3ccc(NC(=O)COC(=O)c4cncc(Br)c4)cc3)sc2c1	1.3µM*	0.316µM*	0.562µM*	1.69µM*	u
COc1ccc(N=C2C(=Nc3ccc(OC)cc3)N(c3ccccc3)C(=S)N2C(=O)c2ccc(Cl)cc2)cc1	u	17.5%	25.1µM*	u	2.4%
Cc1nnc(NC(=O)c2cccc(NC(=O)C(C)C)c2)s1	4.5%	5.1%	5.9%	-15.8%	4.1%
Cc1cccc(N2CCN(CCCNC(=O)Cn3ncc4c([nH]c5ccccc54)c3=O)CC2C)c1 (centres undefined)	x	x	x	2.3%	x
O=C(CSc1ccccc1)NC1=NCCS1	0.9%	-2.8%	x	13.5µM*	1.2%
N#Cc1ccc2c(c1)C[C@]1(c3ccsc3)Oc3c(c(=O)oc4ccc(F)cc34)C2O1	x	-6.9%[1.84 µM]	x	u	-3.4%[1.84 µM]
CCN1CCc2c(sc(NC(=O)c3ccc(S(=O)(=O)N4CCCC(C)C4)cc3)c2C(=O)OC)C1 (centres undefined)	x	x	x	-1.0%	x
SMILES	ELG1 genotoxic	Rab9 prom act	SMN2 splice enh	FLuc modulator	NPC1 promoter act
O=C(Cc1ccc(F)cc1)NCCc1csc2nc(-c3ccccc3F)nn12	x	x	x	2.2%	x
CC1CCCN(CCCNC(=O)c2cc(Sc3ccc(F)cc3)nc3ccccc23)C1 (centres undefined)	x	x	x	-3.3%	x
COc1ccc(CC(=O)N2CCN(c3ccccc3OC)CC2)cc1OC	-3.1%	-3.4%	x	1.1%	-1.1%
NC(N)=NC(N)=Nc1ccc(S(N)(=O)=O)cc1	x	x	-7.8%[9.22 µM]	x	x
CC1(C)CC(=O)c2sc(NS(=O)(=O)c3ccc(F)cc3)nc2C1	0.4%	-0.2%	x	-20.0%	-1.1%
Cc1cs/c(=N\N=C\c2ccccc2)n1Cc1ccco1	2.6%	7.9%	-16.7%	21.3µM*	9.6%
COC(=O)N/N=C\c1ccccc1OC/C=C/c1ccccc1	u	28.9%	x	16.9µM*	u
Cc1cc(/C([O-])=C(/C(=S)Nc2ccc(F)cc2)[n+]2ccccc2)c(C)n1-c1ccc(F)cc1	4.5%	22.4%	2.5%	u	11.2%
